Laboratory results: PubChem BioAssay (Tox21)
“And” between values parts separate entries of the source, which are not always exact repeats. Equal entries are not always repeated. Inconclusive results are not listed. A call without a number means that no potency is given here. Some compounds were tested as several samples or in several runs, with calls that do not always agree. The source made the active and inactive calls. Calls come from the whole dose curve; as a rule, active = well fitted cell-killing curve with a large enough effect in the repeat runs; inconclusive = weak or mixed curves, or effect the other way; inactive = no such curve, though single readings can be large or run the other way.

assay: qHTS assay to identify small molecule antagonists of the vitamin D receptor (VDR) signaling pathway - cell viability counter screen (AID 743225); conditions: VDR-bla HEK293T viability, CellTiter-Glo luminescence, 16 h; series mostly up to 61 µM; viability change, negative = cytotoxic: at the top concentration; note: nearly all actives have a fitted effect of over 50% in size
From the text: U.S. Tox21 Program National Center for Advancing Translational Sciences [NCATS] NIH Chemical Genomics Center [NCGC] U.S. Environmental Protection Agency [EPA] National Institutes of Environmental Health Sciences [NIEHS] National Toxicology Program [NTP] U.S. Food and Drug Administration [FDA] Tox21 Assay Overview: The vitamin D receptor (VDR), a member of nuclear hormone receptor superfamily, plays a critical role in calcium homeostasis and bone metabolism. It is also involved in cell differentiation and growth, and thrombogenicity. To identify the compounds that inhibit VDR signaling, the VDR-UAS-bla HEK 293T cell line (Invitrogen, Carlsbad, CA, USA) containing a beta-lactamase reporter gene under the control of an upstream activator sequence (UAS) was used to screen the Tox21 10K compound library. The cytotoxicity of the Tox21 compound library against the VDR-bla cell line was tested in parallel by measuring the cell viability using CellTiter-Glo assay (Promega, Madison, WI) in the same wells.
Tox21 Assay Protocol Summary: VDR-bla cells were dispensed at 2,000 cells/5 uL of assay medium per well into black wall/clear-bottom 1536-well plates using a Multidrop Combi (Thermo Fisher Scientific, Waltham, MA) dispenser. After the assay plates were incubated at a 37C and 5% CO2 for 4 h, 23 nL of compounds dissolved in DMSO, positive controls or DMSO only was transferred to the assay plate by a Pintool station (Kalypsys, San Diego, CA), followed by addition of 1 uL of 1-alpha, 25-Dihydroxy Vitamin D3 (3 nM, final concentration in the wells) using a Bioraptr Flying Reagent Dispenser (FRD) workstation (Beckman Coulter, Indianapolis, IN). The plates were incubated at 37C and 5% CO2 for 16 h, and then 1 uL of LiveBLAzerTM B/G FRET substrate was added using a Bioraptr FRD. The plates were incubated at room temperature for 2 h and fluorescence intensity was measured by an Envision plate reader (PerkinElmer, Shelton, CT). For cell viability readout that measures cytotoxicity, 3 ul/well of CellTiter-Glo reagent was added into the assay plates using a Bioraptr FRD. After 30 min incubation at room temperature, the luminescence intensity in the plates was measured using a ViewLux plate reader (PerkinElmer).
Potency is the fitted concentration of half-maximal effect.

| Compound | Potency | viability change, negative = cytotoxic |
| --- | --- | --- |
| O=Cc1ccccc1O | inactive |  |
| CC(C)=CCC/C(C)=C\CO |  | 12.8% (inactive) |
| CC(=O)O[C@]1(C(C)=O)CC[C@H]2[C@@H]3C=C(Cl)C4=CC(=O)[C@@H]5C[C@@H]5[C@]4(C)[C@H]3CC[C@@]21C | inactive |  |
| Clc1nc(Cl)c(Cl)c(Cl)c1Cl | inactive |  |
| c1ccc2sc(SSN3CCOCC3)nc2c1 | inactive |  |
| OCCO | inactive |  |
| CC(C)CC(C)(O)C#CC(C)(O)CC(C)C (stereo not given) | inactive |  |
| OC(CCl)CCl | inactive |  |
| OC1CCCCCCCCCCC1 | inactive |  |
| CN(C)CCC=C1c2ccccc2CCc2ccccc21 | 21.9 µM (active) and 49 µM (active) and inactive |  |
| Cc1cccc([N+](=O)[O-])c1C | inactive |  |
| CC(=O)c1ccccn1 |  | 3.48% (inactive) |
| COc1cc([C@@H]2c3cc4c(cc3[C@H](O)[C@H]3COC(=O)[C@H]23)OCO4)cc(OC)c1OC | inactive |  |
| O=P(O)(O)O | inactive and 5.49 µM (active) |  |
| C#C[C@]1(O)CC[C@H]2[C@@H]3CCc4cc(OC)ccc4[C@H]3CC[C@@]21C |  | -18% (inactive) |
| Cc1cc2nc3c(=O)[nH]c(=O)nc-3n(C[C@H](O)[C@H](O)[C@H](O)CO)c2cc1C | inactive |  |
| C=C(C)C(=O)OCCOC(=O)C(=C)C | inactive |  |
| CCOC(=O)C(C#N)=C(c1ccccc1)c1ccccc1 | inactive |  |
| Cc1cccc(N(C)C(=S)Oc2ccc3ccccc3c2)c1 | 15.5 µM (active) and inactive |  |
| C/C=C/C(=O)O | inactive |  |

| Compound | Potency | viability change, negative = cytotoxic |
| --- | --- | --- |
| CC1=CC2C3CC(C=C3C)C2C1 (stereo not given) | inactive |  |
| c1ccc2c(c1)Oc1ccccc1S2 | inactive |  |
| Cc1c(C(N)=O)cc([N+](=O)[O-])cc1[N+](=O)[O-] | inactive |  |
| CC(=O)C1(C)CC2=C(CCCC2(C)C)CC1C (stereo not given) | inactive |  |
| CCCCNS(=O)(=O)c1ccccc1 | inactive |  |
| CCCCC(CC)COC(=O)c1ccc(N(C)C)cc1 (stereo not given) | inactive |  |
| Cc1c(OCC(F)(F)F)ccnc1CS(=O)c1nc2ccccc2[nH]1 (stereo not given) | inactive |  |
| O=C(OCc1ccccc1)c1ccccc1O |  | -0.393% (inactive) |
| C=CC(C)(CCC=C(C)C)OC(C)=O (stereo not given) | inactive |  |
| Nc1ccc(S(=O)(=O)Nc2cnc3ccccc3n2)cc1 | inactive |  |
| CN(C)c1nc(N(C)C)nc(N(C)C)n1 | inactive |  |
| CCCCC(CC)COP(=O)(OCC(CC)CCCC)OCC(CC)CCCC (stereo not given) | inactive |  |
| O=CCCCC=O | inactive |  |
| C[Si](C)(C)O[Si](C)(C)C | inactive |  |
| O=C(Nc1ccc(Cl)cc1)Nc1ccc(Cl)c(Cl)c1 |  | -9.7% (inactive) |
| O=C(c1ccccc1)c1ccccc1O | inactive |  |
| O=C(c1ccccc1)c1ccc(O)cc1O | inactive |  |
| O=C(/C=C/C=C/c1ccc2c(c1)OCO2)N1CCCCC1 | inactive |  |
| COc1cccc2c1C(=O)c1c(O)c3c(c(O)c1C2=O)C[C@@](O)(C(=O)CO)C[C@@H]3O[C@H]1C[C@H](N)[C@H](O)[C@H](C)O1 |  | 0.802% (inactive) |
| CCC(C)(O)CCCC(C)C (stereo not given) | inactive |  |
